Experimental data as given in PubChem BioAssay AID449762 (Southern Research Specialized Biocontainment Screening …, 2010).
Where “and” joins values, the source holds several entries; their conditions need not be identical. Identical values can stand only once. The whole screen tested about 330,000 compounds, of which about 1,900 (0.58%) were called active. About 4% were inconclusive and are not listed. These entries were drawn from the full list. Results with a measured potency or affinity are listed apart. Unmarked numbers belong to inactive results. Rule as the data show it: inconclusive = inhibition above about 70% without an active follow-up result; inactive = below that.

Assay: M. tuberculosis growth inhibition, HTS (AID 449762);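 also: bacterial growth assessed after seven days of incubation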
Settings: M. tuberculosis H37Rv growth inhibition, 7H9 media; at 25 µM; stronger effect = higher value
`N/C(=N\S(=O)(=O)c1cc(C(F)(F)F)cc(C(F)(F)F)c1)c1ccncc1` gave an inhibition of 1.58%. Work on `CCc1nnc(NC(=O)CSC(=S)N2CCOCC2)s1` yielded an inhibition of -7.36%. Compound `CCOc1ccc(-n2ccc(=O)c(C(=O)O)n2)cc1` has an inhibition of -0.69%. `Cc1ccccc1-c1nc2c3ccccc3nc(=S)n2[nH]1` gave an inhibition of 14.3%. Work on `S=c1nc2ccccc2c2nc(-c3ccccc3Br)[nH]n12` yielded an inhibition of 8.46%. In the case of `CCOCCn1c(C)c(C(=O)OCC)c2cc(O)c3ccccc3c21`, the inhibition was 9.34%. `Cn1cnnc1SCc1ccccc1Br` gave an inhibition of -3.04%. Work on `Cn1cnnc1SCc1cccc(Br)c1` yielded an inhibition of 1.07%. `CCOc1ccc(S(=O)(=O)NN=C2CCN(C(C)=O)CC2)cc1` gave an inhibition of 10.4%. For `CCN1CCN(C(=O)/C=C/c2ccc(C)o2)CC1`, the inhibition was -7.62%. With `Cc1ccc(/C=C/C(=O)N2CCCC(C(N)=O)C2)o1` (stereo not drawn) the inhibition was 7.73%. For `COc1ccc(CCNC(=O)C2CCCN(c3ncnc4c3nc3n4CCCCC3)C2)c(OC)c1` (stereo not drawn), the inhibition was 3.42%. `CC(C)(C)C1CCC(=NNC(=O)C2COc3ccccc3O2)CC1` (stereo not drawn) showed an inhibition of 2.24%. Compound `Cc1[nH]nc2c1C(c1cccs1)C1=C(CC(C)(C)CC1=O)N2` (stereo not drawn) has an inhibition of -4.07%. For `CCn1ncc([N+](=O)[O-])c1C(=O)N1CCCC1`, the inhibition was 3%. `CCCn1cnc2cc(NCc3ccccc3O)ccc21` gave an inhibition of 29.1%. `COc1cccc(CNc2ccc3c(c2)ncn3C)c1OC` gave an inhibition of 8%. In the case of `N/C(=N\OC(=O)c1ccc([N+](=O)[O-])cc1)c1cccnc1`, the inhibition was 8.92%. Compound `CC(C)(C)C1=C(C#N)C(c2cc3c(cc2Br)OCO3)C(C#N)=C(N)O1` (stereo not drawn) has an inhibition of -2.53%. `O=C(Nc1ccc(N2CCN(C(=O)c3cccs3)CC2)cc1)c1ccccc1Cl` gave an inhibition of 1.86%. `Cc1cccc(NC(=O)c2ccc(C3SCC(=O)N3CCc3ccccc3)cc2)c1` (stereo not drawn) showed an inhibition of 0.15%. Work on `CC(=O)Nc1ccc(NC(=O)c2ccc(C3SCC(=O)N3CCc3ccccc3)cc2)cc1` (stereo not drawn) yielded an inhibition of 15.4%. `Oc1cc(Nc2ccncc2)cc2cccnc12` gave an inhibition of 13.8%. For `Oc1cc(NCc2ccc(F)cc2)cc2cccnc12`, the inhibition was 8.32%. Compound `CC(C)n1nnc(-c2ccc(OCc3ccccc3F)cc2)n1` has an inhibition of 8.81%. Compound `COc1ccc(NC(=O)CNC(=O)Cn2cnc3sc4c(c3c2=O)CCCC4)cc1OC` has an inhibition of 9.66%. With `COc1cccc(NC(=O)CNC(=O)Cn2cnc3sc(C)c(C)c3c2=O)c1` the inhibition was -5.96%. `O=C(O)CCc1ccc(-c2ccccc2)o1` showed an inhibition of -1.56%. Work on `COc1ccccc1-c1ccc(SCC(=O)NC2CCCC2)nn1` yielded an inhibition of -0.31%. `O=C(C#Cc1cccc([N+](=O)[O-])c1)c1ccccc1` gave an inhibition of 6.12%. `Nc1ccccc1C#Cc1ccccc1` showed an inhibition of -9.91%. `CC1CCCC(NC(=O)CN(C)CC(=O)Nc2ccc(F)cc2)C1C` (stereo not drawn) showed an inhibition of -12.8%. With `Nc1nnc(SCC(=O)OCC(=O)Nc2ccccc2)s1` the inhibition was -4.86%. Work on `O=C(CNS(=O)(=O)c1ccccc1)N1CCN(Cc2ccccc2)CC1` yielded an inhibition of -2.28%. `CCCCS(=O)(=O)/C=C\C1C2C=CC(C2)C1S(=O)(=O)CCCC` (stereo not drawn) showed an inhibition of 0.63%. Work on `CCCCS(=O)(=O)/C=C/[C@H]1[C@H](S(=O)(=O)CCCC)[C@H]2C=C[C@@H]1C2` yielded an inhibition of 1.49%. Compound `COCc1ccc(-c2c(-c3ccsc3)sc3ccccc23)cc1` has an inhibition of 6.72%. Compound `Oc1ccc(-c2c(-c3ccsc3)sc3ccccc23)cc1` has an inhibition of 28.2%. `CCN1CCN(c2ccc(NC(=O)c3cccc(F)c3)cc2Cl)CC1` showed an inhibition of 4.34%. Compound `CC(C)(C)C(=O)N1CCN(c2nc3ccc(Cl)cc3s2)CC1` has an inhibition of 13.8%. Compound `Cc1ccc(-n2cc(CN(C)CCc3cn[nH]c3)c(-c3cccc(C)c3)n2)cc1` has an inhibition of 19.1%. In the case of `CN(Cc1cn(C)nc1-c1cccc(Cl)c1)Cc1nccn1C`, the inhibition was -10.3%. For `Cc1ccc(NC2=C/C(=N/S(=O)(=O)c3cccs3)c3ccccc3C2=O)cc1C`, the inhibition was 5.44%. `Cc1ccc(NC2=C/C(=N/S(=O)(=O)c3cccs3)c3ccccc3C2=O)cc1` showed an inhibition of 62.9%. `COc1ccc(Cl)cc1NC(=O)Nc1ccc(Br)cn1` showed an inhibition of 5.18%. Compound `CC(Oc1ccc(-c2nccc(-c3ccccn3)n2)cc1)C(=O)NN` (stereo not drawn) has an inhibition of -4.92%. Compound `O=C(O)COc1ccc(-c2nccc(-c3ccccn3)n2)cc1` has an inhibition of 0.08%. In the case of `CC(=O)CSc1nc2ccccc2s1`, the inhibition was -0.04%. For `O=C(CSc1nc2ccccc2s1)CSc1nc2ccccc2s1`, the inhibition was 12%. Work on `FC(F)(F)c1nc2ccccc2c2nc3ccccc3n12` yielded an inhibition of 9.4%. In the case of `c1ccc(-c2nc3ccccc3c3nc4ccccc4n23)cc1`, the inhibition was -1.99%. For `COc1ccc(Cc2nc3ccc(C(=O)NCCSC)cc3o2)cc1`, the inhibition was 2.47%. For `COC(=O)CCNC(=O)c1ccc2nc(Cc3ccc(OC)c(OC)c3)oc2c1`, the inhibition was -1.6%. For `C/C(=N\NC(=O)C1CC1c1ccccc1)c1ccc(C)s1` (stereo not drawn), the inhibition was -2.49%. In the case of `CCOC(=O)Cc1nn(Cc2nc(-c3ccc(C)cc3)cs2)c(=O)c2ccccc12`, the inhibition was -4.15%. `Cn1nc(-c2ccc(OCC(N)=O)cc2)c2ccccc2c1=O` gave an inhibition of -19.8%. `CNC(=O)COc1ccc(-c2nn(C)c(=O)c3ccccc23)cc1` gave an inhibition of -7.66%. With `CCOC(=O)N1CCN(S(=O)(=O)c2ccc(C(=O)Nc3nc4c(s3)CC(C)CC4)cc2)CC1` (stereo not drawn) the inhibition was 16.7%. For `C#CCn1cnc2c(oc3ccccc32)c1=O`, the inhibition was 2.24%. `COc1ccc(Br)cc1-c1nc(CCl)cs1` gave an inhibition of 60.4%. `Cc1cc(C)n2nc(CC#N)c(C#N)c2n1` showed an inhibition of 1.45%. Work on `N#C/C(=C\c1ccccn1)c1ccccn1` yielded an inhibition of -3.85%. With `CCc1ccc(N2C(=O)CN(Cc3cccs3)C2=S)cc1` the inhibition was 38.7%. Work on `COc1ccccc1Nc1nc(N)nc(CN2CCN(Cc3ccccc3)CC2)n1` yielded an inhibition of 43.2%. For `COc1ccc(OCc2nc(N)nc(Nc3ccccc3OC)n2)cc1`, the inhibition was 2.69%. `O=C(CNC(=O)c1ccc(Br)o1)NC12CC3CC(CC(C3)C1)C2` gave an inhibition of 5.74%. With `COc1ccc(CN2C(=NC(=O)COc3ccccc3)SC3CS(=O)(=O)CC32)cc1` (stereo not drawn) the inhibition was -7.1%. In the case of `Cc1cc(C)n2nc(SCCCC(=O)c3ccc(F)cc3)nc2n1`, the inhibition was -9.89%. With `CN(C)N=Nc1ccc2nc[nH]c2c1` the inhibition was -2.52%. With `NC(=O)c1[nH]cnc1N` the inhibition was -17.9% and 7.5%. For `O=C1CCCCN1CCC(=O)N1CCCC(N2CCN(c3cccc(Cl)c3)CC2)C1` (stereo not drawn), the inhibition was -10.9%. In the case of `O=C(NNC(=O)C1CC(c2cccs2)=NO1)Nc1ccc(Cl)cc1` (stereo not drawn), the inhibition was -0.49%. For `Cc1cc(=O)[nH]c(SCC(=O)N(CCC#N)c2ccccc2)c1C#N`, the inhibition was -2.5%. In the case of `CCCCNC(=S)N1CCn2cccc2C1c1cccnc1` (stereo not drawn), the inhibition was -0.76%. In the case of `C=C1C(=O)[C@@]23[C@H](O)C[C@@H]4C(C)(C)CC[C@H](O)[C@]4(C)[C@@H]2C[C@H](O)[C@@H]1[C@H]3O`, the inhibition was 62.1%. In the case of `COc1cc(-c2ccc3c(=O)c4ccccc4sc3c2)cc(OC)c1OC`, the inhibition was 8.35%. Work on `CCOC(=O)c1c(C)oc2ccc(NS(=O)(=O)c3ccc4c5c(cccc35)C(=O)N4)cc12` yielded an inhibition of 62.7%. `Cc1oc2c(cc(NS(=O)(=O)c3ccc4c5c(cccc35)C(=O)N4)c3ccccc32)c1C(=O)OC(C)C` showed an inhibition of 51%. `Nc1nc(SCc2ccccc2)ns1` gave an inhibition of 15%. `Nc1nc(SCc2ccc(Cl)cc2Cl)ns1` showed an inhibition of 22.1%. For `CC1(C)CC[C@]2(C(=O)O[C@@H]3OC(CO)[C@@H](O)[C@H](O)[C@H]3O)CC[C@]3(C)C(=CCC4[C@@]5(C)CC[C@H](O[C@@H]6OC(C(=O)O)[C@@H](O)[C@H](O)[C@H]6O)C(C)(C)C5CC[C@]43C)[C@@H]2C1` (stereo partly drawn), the inhibition was 1.92%. Compound `CN(CC(=O)Nc1cccc(F)c1)C(=O)c1ccc(-c2cccc(C(F)(F)F)c2)o1` has an inhibition of 0.48%. Work on `CCOc1ccccc1N(CC(=O)Nc1cccc2ccccc12)S(C)(=O)=O` yielded an inhibition of -0.92%. In the case of `CC1(C)Cc2c(c(N3CCOCC3)nc3sc4c(NCCN5CCOCC5)nnnc4c23)CS1`, the inhibition was 36.9%. `CC1(C)Cc2c(c(N3CCOCC3)nc3sc4c(NCC5CCCO5)nnnc4c23)CS1` (stereo not drawn) gave an inhibition of 11.7%. With `O=S(=O)(NC1=NCCC1)c1cccc(NS(=O)(=O)c2ccc(OC(F)(F)F)cc2)c1` the inhibition was -9.41%. `COc1ccccc1N(CC(=O)NCCc1ccccc1)C(=O)CCC(=O)Nc1ccccn1` gave an inhibition of -2.52%. With `COc1ccc(NC(=O)N2CCC3(CC2)OCCO3)cc1OC` the inhibition was 1.68%. `COc1ccc(NC(=O)CSc2nnc(-c3ccco3)n2N)cc1Cl` gave an inhibition of 46.6%. With `COc1ccc(NC(=O)CSc2nnc(-c3ccccn3)n2N)cc1` the inhibition was 8.63%. `CC(C)(C)c1ccc(C(=O)NCC(=O)NNC(=O)c2ccccc2O)cc1` gave an inhibition of 8.86%. In the case of `O=C(N/N=C/c1ccncc1)c1cc2c(ccc3ccccc32)o1`, the inhibition was 1.21%. For `O=C(O)c1ccc(/C=N/NC(=O)c2cc3c(ccc4ccccc43)o2)cc1`, the inhibition was 4.81%. Work on `CC(C)(C)c1ccc(OCC(=O)Nc2ccc(C(=O)Nc3ccccc3C(=O)O)cc2)cc1` yielded an inhibition of -6.72%. Work on `O=C1NCC(O)=C1C=NCCO` yielded an inhibition of 4.69%. With `Fc1ccc(N=Cc2ccc[nH]2)cc1` the inhibition was 13.1%. In the case of `Cc1ccc(N=Cc2ccc[nH]2)c(O)c1`, the inhibition was 2.98%. `O=C1NCC(O)=C1C=NCCCO` showed an inhibition of -4.48%.
